Screening data as filed in PubChem.
The sample as a whole holds a higher share of hits than the screen did.
nsP2pro primary: CHIKV nsP2 protease inhibition, primary qHTS; Potency, µM (doses to about 24.9 µM), without a hit: at the top dose activity change, negative = inhibition, most hits filed as inhibitors; 31,000 tested, 1.1% active; FRET peptide cleavage, nsP2pro, fluorescence 1 h; AID 1964107; further: nearly all actives have a fitted effect of over 60% in size
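Enzyme 150 nM, substrate 2.5 uM (both final); Tris-HCl 10 mM pH 8.0 + 0.01% Tween 20; cpd up to 25 uM, 7 pts; 15 min preinc., 1 h RT; fluorescence ex 525/em 598.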
CHIKV nsP2 cell: cell-based CHIKV nsP2 protease inhibition, secondary; cell-based CHIKV nsP2 protease reporter assay; shares compounds with nsP2pro primary; Potency, µM (top dose mostly 51.1 µM), for the others: top-dose activity change, negative = inhibition, usual class: inhibitors; 450 tested, 10% active; further: nearly all actives have a fitted effect of over 70% in size
CHIKV NSP2 FL: inhibits full-length CHIKV NSP2 enzyme. shares compounds with nsP2pro primary. Full-length CHIKV NSP2 protease enzymatic counterscreen. Potency, µM (titrated, usually from 50.7 µM), inactives show at the highest dose activity change, negative = inhibition, actives largely listed as inhibitors. 410 tested, 39% active. AID 1964101; further: nearly all actives have a fitted effect of over 65% in size
Furin counter: human furin inhibition, counterscreen for nsP2pro inhibitors; shares compounds with nsP2pro primary; 410 tested, 6% active; Potency, µM (top dose mostly 50.6 µM), without a hit: top-dose activity change, negative = inhibition, most hits filed as inhibitors; Recombinant human furin enzymatic counterscreen, fluorogenic substrate
Target sequence (P09958 whole entry, looked up): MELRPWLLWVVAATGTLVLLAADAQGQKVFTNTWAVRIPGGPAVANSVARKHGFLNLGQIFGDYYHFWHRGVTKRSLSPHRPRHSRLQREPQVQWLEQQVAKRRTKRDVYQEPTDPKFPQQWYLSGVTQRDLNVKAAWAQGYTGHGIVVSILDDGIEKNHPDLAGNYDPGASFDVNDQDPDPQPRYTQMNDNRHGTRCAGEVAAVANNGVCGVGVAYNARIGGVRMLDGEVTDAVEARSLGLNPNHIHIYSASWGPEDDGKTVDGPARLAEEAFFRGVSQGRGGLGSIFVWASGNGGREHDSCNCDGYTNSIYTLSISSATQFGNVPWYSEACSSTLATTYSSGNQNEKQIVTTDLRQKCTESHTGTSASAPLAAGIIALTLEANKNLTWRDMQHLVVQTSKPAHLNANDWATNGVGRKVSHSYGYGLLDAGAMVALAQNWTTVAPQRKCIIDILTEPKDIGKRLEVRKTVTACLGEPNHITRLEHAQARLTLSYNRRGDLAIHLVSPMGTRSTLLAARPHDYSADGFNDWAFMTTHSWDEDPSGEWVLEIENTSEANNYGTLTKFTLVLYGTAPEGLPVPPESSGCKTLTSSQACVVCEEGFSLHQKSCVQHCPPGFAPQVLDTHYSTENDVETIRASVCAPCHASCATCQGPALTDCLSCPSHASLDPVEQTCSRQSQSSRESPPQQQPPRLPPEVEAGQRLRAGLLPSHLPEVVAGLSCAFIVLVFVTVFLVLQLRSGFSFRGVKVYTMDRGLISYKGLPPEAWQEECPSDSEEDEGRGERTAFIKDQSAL
nsP2 NS23 pep: nsP2pro inhibition on native NS2/3 peptide substrate. 410 tested, 34% active. Purified CHIKV nsP2 protease, endogenous NS2/3 peptide cleavage. AID 1964103. shares compounds with nsP2pro primary. Potency, µM (titrated, usually from 51 µM), inactives show at the top dose activity change, negative = inhibition, usual class: inhibitors; further: nearly all actives have a fitted effect of over 55% in size
Papain cs: selectivity counter-screen for CHIKV nsP2 protease inhibitors: papain; shares compounds with nsP2pro primary; purified papain protease activity, enzymatic inhibition; Potency, µM (doses to about 51 µM), for inactives: at the top dose activity change, negative = inhibition, actives largely listed as inhibitors; 410 tested, 5% active
nsP2pro conf qHTS: confirmation of CHIKV nsP2 protease inhibitors; shares compounds with nsP2pro primary; CHIKV nsP2 protease enzymatic activity, qHTS; Potency, µM (series often up to 25.5 µM), inactives show at the highest dose activity change, negative = inhibition, actives largely listed as inhibitors; 410 tested, 43% active; further: nearly all actives have a fitted effect of over 75% in size
HCV NS3 counter: selectivity counter-screen for CHIKV nsP2 protease inhibitors: HCV NS3/4A | shares compounds with nsP2pro primary | HCV NS3/4A protease biochemical counterscreen | Potency, µM (titrated, usually from 50.9 µM), most hits filed as inhibitors | 410 tested, 20% active | AID 1964106; further: nearly all actives have a fitted effect of over 55% in size
Active calls of the source: *; i = inactive; u = inconclusive; [ ] = remark or other dose. The call rests on the fitted dose curve. On the % scale 0 is the no-effect control and ±100 the full control effect; potency means the concentration at half of the fitted maximal effect.

SMILES | nsP2pro primary | others
C(#Cc1cccc(CN2CCOCC2)c1)CCN1CCCCC1 | 9.88µM* | CHIKV nsP2 cell=5.8%;CHIKV NSP2 FL=u;Furin counter=-11.8%;nsP2 NS23 pep=u;Papain cs=-9.7%;nsP2pro conf qHTS=u;HCV NS3 counter=i
CC/C(C)=C/C(=O)OC1C(OC2(C)CCC3C(C4C(C)CCC42)C3(C)C)OC(C)C(O)C1O (stereo not drawn) | u | CHIKV nsP2 cell=u;CHIKV NSP2 FL=4.8%[17.3 µM];Furin counter=-17.0%[17.3 µM];nsP2 NS23 pep=-1.6%[17.2 µM];Papain cs=u;nsP2pro conf qHTS=-9.8%[8.62 µM];HCV NS3 counter=i
O=C(CCNc1c(-c2cccc(F)c2)nc2cnccn12)NCc1ccc(Cl)cc1 | 4.1%
COc1ccc(F)cc1-c1ccc(CN2CCC(N[S+](=O)([O-])c3cccs3)C2)cc1 (stereo not drawn) | -18.0%
Cc1ccc(-c2cc(-c3ccccc3)c(C#N)c(SCC(O)CS(=O)(=O)Cc3ccccc3)n2)cc1 (stereo not drawn) | -13.1%
Cn1sc(=O)n(Cc2ccccc2)c1=O | 6.24µM* | CHIKV nsP2 cell=u;CHIKV NSP2 FL=11.6µM*;Furin counter=u;nsP2 NS23 pep=9.19µM*;Papain cs=-4.3%;nsP2pro conf qHTS=4µM*;HCV NS3 counter=i
C=CCSc1nnc(-c2cccc3ccccc23)o1 | 1.8%
CC(C)COC(=O)c1ccc(N)cc1 | -2.4%
CC1CC2OCC3(O)CCC(O)C(C14CC(c1ccoc1)OC4=O)C23CO (stereo not drawn) | -21.2%
CC(C)OCCCNC(=O)CCCn1c(=O)[nH]c2ccsc2c1=O | -15.0%
C=C1[C@@H]2CC[C@@]3(C)[C@H](c4ccoc4)OC(=O)C[C@]13O[C@H]1CC(=O)C(C)(C)[C@H](C(O)C(=O)OC)[C@]12C (stereo partly drawn) | -18.1%[10 µM]
Cc1cnc(CCN)n1Cc1ccccc1 | i
Cc1ccc(C(NC(=O)Cc2cccs2)C(=O)Nc2ccc(C(C)C)cc2)cc1 (stereo not drawn) | -18.6%
O=C(NCC(c1cccnc1)N1CCc2ccccc2C1)c1ccc(F)c(F)c1 (stereo not drawn) | u | CHIKV nsP2 cell=-12.0%
C[n+]1c2cc(N)ccc2cc2ccc(N)cc21 (tested in a mixture with another compound) | u | CHIKV nsP2 cell=u;CHIKV NSP2 FL=-4.5%;Furin counter=u;nsP2 NS23 pep=u;Papain cs=u;nsP2pro conf qHTS=47.1%;HCV NS3 counter=i
COC(=O)C1=C(C)NC(C)=C(C(=O)OCC(C)C)C1c1ccccc1[N+](=O)[O-] (stereo not drawn) | 9.88µM* | CHIKV nsP2 cell=u;CHIKV NSP2 FL=u;Furin counter=-11.0%;nsP2 NS23 pep=14.6µM*;Papain cs=16.7%;nsP2pro conf qHTS=10µM*;HCV NS3 counter=i
CC(C)CCNC(=O)N1CC[C@@H]2COC(=O)N(Cc3ccccc3)[C@@H]2C1 | -7.3%
CCOC(=O)C=C(C)C=CC[C@@H](C)CCCC(C)C | -9.7%
CC(=O)Nc1ccc(NC(=S)NC(=O)c2ccc(C(C)(C)C)cc2)cc1 | 2.5%
O=C([O-])C[O-].[Pt+2] | -10.0%[10 µM]
N[C@H](CC(=O)O)C(=O)O | -21.8%
COC(=O)N1CCN(Cc2cc(=O)c3cc(F)ccc3[nH]2)CC1 | -1.7%
COc1ccccc1OC1(C(=O)O)CCN(Cc2cccnc2)CC1 | 0.8%
O=C(NCCc1c[nH]c2ccc(O)cc12)c1ccc2ccccc2c1O | 1.9%
COc1ccc(NC(=O)CC2NCCNC2=O)c(OC)c1 (stereo not drawn) | -19.9%
SMILES | nsP2pro primary | others
N#CN1CCC[C@@H](n2nc(-c3ccc(Oc4ccc(F)cc4F)cc3)c(C(N)=O)c2N)C1 | u | CHIKV nsP2 cell=-10.1%;CHIKV NSP2 FL=18.3µM*;Furin counter=-9.2%;nsP2 NS23 pep=u;Papain cs=u;nsP2pro conf qHTS=7.11µM*;HCV NS3 counter=i
COc1ccc(CNc2nc(-c3ccco3)nn2S(=O)(=O)c2ccc3ccccc3c2)cc1OC | u | CHIKV nsP2 cell=15.5%
CN(Cc1ccc(F)cc1)S(=O)(=O)c1cccs1 | 2.3%[39.2 µM]
CCCOC(=O)c1ccccc1 | -4.3%
Nc1c(-c2ccncc2)cc[nH]c1=O | -19.9%
O=C(Nc1ccc2c(c1)N(C1CCCC1)C(=O)c1ccccc1S2)c1ccccc1F | -15.7%
O=C(Nc1ccc(N2CCC(N3CCCCC3)CC2)c(C(=O)O)c1)c1ccc(Br)cc1 | 33.6%
COc1ccc(S(=O)(=O)Nc2c(C)cc(C)cc2C)cc1 | -9.7%
CC(=O)c1ccc(N2CCN(c3ccc(NC(=O)c4cccs4)cc3C(=O)O)CC2)cc1 | -28.1%
COC(=O)c1c(NC(=O)CCCOc2ccc(C)cc2)sc2c1CCCC2 | -34.2%
Cc1cc2ncc(C(=O)NCc3ccccc3Cl)cn2n1 | -1.4%[39.2 µM]
NC[C@@H]1O[C@H](O[C@H]2[C@H](O)[C@H](O[C@H]3[C@@H](O)[C@H](N)C[C@H](N)[C@H]3O[C@H]3O[C@H](CN)[C@H](O)[C@H](O)[C@H]3N)O[C@@H]2CO)[C@@H](N)[C@@H](O)[C@@H]1O | -13.6%[2.68 µM]
Cc1ccc(CNc2ncnc3ccc(-c4ccc(C(=O)N(C)C)o4)cc23)o1 | i
CCN(CC)C(=O)C(c1ccccc1)N1CCN(c2ccc(NC(=O)c3ccccc3-c3cccnc3)cc2F)CC1 (stereo not drawn) | 1.5%
Cc1c(Cl)cccc1S(=O)(=O)Nc1nc(CC(=O)N2CCN(C)CC2)cs1 | -12.3%
Cc1cccc(N2CCN(C(=O)c3noc4c3COc3ccc(C)cc3-4)CC2C)c1 (stereo not drawn) | -12.9%
CC(C)(O)C1CC(=O)C2(C)C(CCC3(C)C(c4ccoc4)OC(=O)C4OC432)C12CCC(=O)OC2 (stereo not drawn) | 0.858µM* | CHIKV nsP2 cell=1.8%[17.6 µM];CHIKV NSP2 FL=u;Furin counter=6.0%[17.3 µM];nsP2 NS23 pep=-19.4%[17.2 µM];Papain cs=-8.2%[17.2 µM];nsP2pro conf qHTS=u;HCV NS3 counter=u
C=C1C(=O)O[C@@H]2/C=C(/C)[C@@H](OC(C)=O)C/C=C(\C)C[C@@H](OC(=O)/C(=C/CO)CO)[C@@H]12 | -7.8%[10 µM]
CC(O)c1ccc(-c2ccc3ncnc(N4CCOCC4)c3c2)o1 (stereo not drawn) | 10µM* | CHIKV nsP2 cell=u;CHIKV NSP2 FL=16.3µM*;Furin counter=-7.9%;nsP2 NS23 pep=u;Papain cs=18.3%;nsP2pro conf qHTS=4.3%;HCV NS3 counter=20.6µM*
Cc1nccn1CC1CCc2c(c3ccccc3n2C)C1=O (stereo not drawn) | 61.3%
